From PubChem BioAssay
BJeLR viability: lowers viability of BJeLR cells | AID 2275 | 30,000 tested, 0.64% active | BJeLR fibroblasts viability, CellTiterGlo ATP luminescence, 48 h; HRASV12, hTERT and SV40 LT/ST transformed | viability loss activity score, % (no concentration beside the values); in the data active = viability loss activity score above about 50%; inconclusive = no clear call, values can overlap the other calls; inactive = below about 35%;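 also: higher score means fewer live cells and less ATP luminescence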
Hedgehog inh: Sonic Hedgehog pathway inhibition; Shh-LIGHT2 Gli-luciferase reporter, 30 h; inhibition, % (test concentration not listed); 22,000 tested, 2.1% active; AID 2313;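 active = mean inhibition across valid replicates above about 65%, limit read from the data; inconclusive = mean under the limit, yet half or more replicates past it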;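 also: pathway switched on by Shh-conditioned medium diluted 1 in 25 in low serum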
MITF inh: MITF inhibition | TRPM1 promoter luciferase, luminescence, 24 h | inhibition, % (concentration not given with the values) | 37,000 tested, 0.28% active; in the data active = inhibition above about 85%; inconclusive = no clear call, values can overlap the other calls; inactive = below about 68%;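 also: human melanocyte line stably carrying TRPM1 promoter luciferase reporter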
Hits are given with their value; . = inactive; ? = inconclusive; / = not tested or not shown. This excerpt belongs to a sample that is enriched for hits.

SMILES | BJeLR viability | Hedgehog inh | MITF inh
CC(=O)Nc1cc(C(=O)N2CCN(c3cc(Cl)ccc3C)CC2)ccc1Sc1ccc(F)cc1 | . | / | /
CC(C)(C)c1cc(O)c(C(C)(C)C)cc1O | . | 90.3 | .
Cc1ccc(S(=O)(=O)N(C)C[C@@H]2Oc3c(NC(=O)Nc4ccc(C(F)(F)F)cc4)cccc3C(=O)N([C@H](C)CO)C[C@H]2C)cc1 | . | . | .
C[C@H]1CN([C@@H](C)CO)C(=O)c2cc(NC(=O)Nc3ccc(C(F)(F)F)cc3)ccc2O[C@@H]1CN(C)Cc1ccc(C(F)(F)F)cc1 | . | / | 95
C[C@@H]1CCCCO[C@@H](CN(C)Cc2ccncc2)[C@@H](C)CN([C@H](C)CO)C(=O)c2cc(NC(=O)C3CCCCC3)ccc2O1 | / | . | .
Cc1c(CO)c2ccccc2n1Cc1ccccc1C#N | / | / | .
C[C@@H]1CN([C@@H](C)CO)C(=O)c2cccc(NC(=O)c3ccc(-c4nccs4)cc3)c2O[C@@H]1CN(C)C(=O)Nc1cccc2ccccc12 | . | 66.0 | .
C[C@@H]1C[C@@H]2O[C@H]2/C=C/C=C\C(=O)Cc2c(Cl)c(O)cc(O)c2C(=O)O1 | 81 | . | .
CN(C)C(=S)Nc1ccccc1 | . | / | /
CC(C)Cc1ccc(C(C)C(=O)N2CCN(c3ccc(C(F)(F)F)cn3)CC2)cc1 (stereo unspecified) | . | / | /
Cc1ccc(S(=O)(=O)c2[nH]nc3ccc(Cl)cc23)cc1 | . | / | /
C[C@H](CO)N1C[C@H](C)[C@H](CN(C)S(=O)(=O)c2ccc(Cl)cc2)Oc2c(NC(=O)Nc3ccc(C(F)(F)F)cc3)cccc2C1=O | . | 99.8 | .
CN(C)/C=C/C(=O)c1sc(SCc2ccc(Cl)cc2)c2c1CC(C)(C)CC2=O | . | . | .
CC(=O)OC1COC(OC2C(O)C(C)OC(OC3C(OC4CCC5(C)C(CCC6(C)C5CC=C5C7CC(C)(C)CCC7(C(=O)O)CCC56C)C4(C)CO)OCC(O)C3O)C2O)C(O)C1OC(C)=O (stereo unspecified) | . | 98 | .
COc1ccccc1C1CCN(S(=O)(=O)c2ccc(-c3csc(C)n3)s2)CC1 | . | / | /
C[C@@H]1CN([C@@H](C)CO)C(=O)c2cc(NC(=O)Nc3ccc(C(F)(F)F)cc3)ccc2O[C@@H]1CN(C)Cc1ccc(C(F)(F)F)cc1 | . | . | 101
Cc1ccc(N(CC(=O)Nc2ccccc2-c2ccccc2)S(C)(=O)=O)cc1 | / | / | .
CSc1cccc(NC(=S)Nc2cccc(SC)c2)c1 | . | / | /
COc1ccc(Cn2c(SCc3cccc(C(F)(F)F)c3)nc3ccncc32)cc1 | . | / | /
CC(C)NC(=O)Nc1ccc2c(c1)CC(=O)N([C@H](C)CO)C[C@@H](C)[C@H](CN(C)C(=O)Nc1ccc(F)cc1)O2 | / | . | .
COc1ccc(NC(=O)Nc2cccc3c2O[C@@H](CN(C)S(=O)(=O)c2ccc(Cl)cc2)[C@@H](C)CN([C@@H](C)CO)C3=O)cc1 | . | 100.8 | .
Cc1cc(NS(=O)(=O)c2ccc(F)c(Cl)c2)no1 | . | / | /
Cc1cc(OCC(=O)Nc2cccnc2)cc(C)c1Cl | / | / | .
CS(=O)(=O)N(CC(=O)Nc1ccc(Cl)c(Cl)c1)c1ccc(Br)cc1 | / | / | 116
CCCCc1c(C)c(C#N)c2[nH]c3ccccc3n2c1=O | . | / | /
SMILES | BJeLR viability | Hedgehog inh | MITF inh
O=C(NCC1COc2ccccc2O1)c1cc2c(s1)-c1ccccc1OC2 (stereo unspecified) | . | / | /
CCc1c(C)c(C#N)c2[nH]c3ccccc3n2c1=O | 101.1 | / | /
Cc1ccc(SCc2cc(=O)[nH]c(/N=C(\N)Nc3ccccc3)n2)cc1 | . | / | /
CC(C)(C)C1CCC2(CC1)C(C#N)C2(C#N)C(=O)c1ccccc1 (stereo unspecified) | . | ? | 85
Cc1cc(C(C)(C)C)c(O)c(C(C)(C)C)c1 | . | . | .
Cc1ccc(S(=O)(=O)Nc2ccc3c(c2)CC(=O)N([C@@H](C)CO)C[C@H](C)[C@@H](CN(C)Cc2ccc(C(F)(F)F)cc2)O3)cc1 | / | 69 | .
COc1ccc(-c2oc3ncn(CC(C)C)c(=N)c3c2-c2ccc(OC)cc2)cc1 | . | / | /
CC12CCC(CC(=O)c3ccccc3)(CC1)CC2 | . | / | .
COc1ccc(C2(CNC(=O)C3COc4ccccc4O3)CCCC2)cc1OC (stereo unspecified) | / | / | .
Cc1ccc(S(=O)(=O)Nc2ccc3c(c2)CC(=O)N([C@H](C)CO)C[C@@H](C)[C@@H](CN(C)Cc2ccc(C(F)(F)F)cc2)O3)cc1 | / | . | .
CC1CCC(C(C)C)C(NC(=S)Nc2cccc(F)c2)C1 (stereo unspecified) | . | 101.8 | .
Cc1noc(C)c1NC(=O)N(C)C[C@H]1Oc2ccc(NC(=O)CCN3CCOCC3)cc2CC(=O)N([C@@H](C)CO)C[C@H]1C | / | 67 | .
Cc1cc(C(=O)Nc2cccc3c2O[C@H](CN(C)Cc2ccc(Oc4ccccc4)cc2)[C@H](C)CN([C@@H](C)CO)C3=O)n(C)n1 | . | . | .
C[C@@H]1CN([C@H](C)CO)C(=O)c2cccc(NC(=O)Nc3ccc(C(F)(F)F)cc3)c2O[C@@H]1CN(C)S(=O)(=O)c1ccc(F)cc1 | . | . | .
Cc1nc(C)c(C(=O)C2C(=O)C(=O)N(CCN3CCOCC3)C2c2cccs2)s1 (stereo unspecified) | / | / | .
